# Data from ChEMBL document CHEMBL4513216, “Probing the Open Global Health Chemical Diversity Library for Multistage-Active Starting Points for Next-Generation Antimalarials” (ACS Infect Dis, 2020).
# Out of some 69,000 compounds screened, about 8,600 (12%) showed an effect of 50% or more. What follows is part of a selection rich in strong results, with near analogues and random picks from the rest.
# Tested on: Plasmodium berghei
# Assay: Screen against P. berghei liver stage (PbLuc), transformed with Luciferase, at 10uM
# Type: functional, HepG2
# Settings: tested at 10 uM
row,SMILES,INHIBITION [%]
1,CCCc1nn(Cc2csc(C(C)C)n2)c(=O)o1,29.4
2,CCn1ccnc1C1CCN(Cc2cccc(C)n2)CC1,24.2
3,Cc1cnc(CN2CCCC2c2noc(C(C)C)n2)cn1 (centres undefined),9.54
4,Cc1ccc2c(c1)SCC(=O)N2CC(=O)N1CCCC1c1cc(C)on1 (centres undefined),-1.45
5,CC(=O)N1CCC2(CCCN(Cc3ccc(Cl)c(C(F)(F)F)c3)C2)C1 (centres undefined),59.7
6,COc1ccc(CN2CCn3c(CNS(C)(=O)=O)nnc3C2)cc1,13.1
7,CCn1c(C)nc2cc(NC(=O)CC3CCCCO3)ccc21 (centres undefined),27.5375
8,COc1ccccc1C(=O)N1CC(=O)N(C2CCCCC2)CC(O)C1 (centres undefined),50.2
9,CC1CN(C)c2ccccc2N(C(=O)c2ccc(=O)n(C)c2)C1 (centres undefined),31.8
10,CC(NCc1cnc(N2CCOCC2)s1)c1ccc(Cl)s1 (centres undefined),-19.1
11,CCS(=O)(=O)CCNC(=O)c1cc2n(n1)CCCO2,-16.3
12,COCCn1c(-c2cccc(OC)c2)cnc1NC(=O)NC(C)C,18.4
13,Cc1nc(C)c(-c2ccn(CC(=O)Nc3cnn(C)n3)n2)s1,82.4
14,CC1(C(=O)NCCc2ccc(F)cc2)CCOCC1,54
15,COc1ccc(S(=O)(=O)NCCCc2ccc(N(C)C)cc2)cc1Cl,41.9
16,CCCN1CCCC1c1ccc(C(=O)N2CCOCC2)s1 (centres undefined),42.1
17,COCCC(=O)N(CCC#N)c1ccc(C)c(C)c1,27
18,O=C(Nc1cccc(C(=O)OCC2CCCN2)c1)c1ccoc1 (centres undefined),-97.2
19,CC(C)(CO)NCc1ccc(OCc2ccc3c(c2)OCCO3)cc1,13.5
20,NC(=O)C(NCc1cccs1)c1ccccc1 (centres undefined),60.1
21,CC(C)(C)c1nnc2n1C(C(=O)N1CCN(c3ncccn3)CC1)CC2 (centres undefined),14.3
22,CCC1=N[C@@]2(CC[C@@H]3CN(C(=O)Nc4ccccc4)C[C@@H]32)C(=O)N1C,26.3

row,SMILES,INHIBITION [%]
1,O=c1[nH]ncc(NCCOc2cccc(Br)c2)c1Cl,15.6
2,Cc1n[nH]c(C)c1-c1cnc(CC2CCCN(S(C)(=O)=O)C2)cn1 (centres undefined),-38.2
3,COc1ccc(C(C)NCc2nnc(C)s2)cc1F (centres undefined),39.4
4,Cc1nc(CN2CCN(C(=O)CC(C)(C)c3ccccc3)CC2)no1,-73.6
5,O=C(C1CC1)N1CCC2(COCc3cnc(NCc4ccco4)nc32)C1 (centres undefined),-3.33
6,CN1CCC2(COCCN(Cc3ccc4c(c3)OCO4)C2)C1 (centres undefined),61.5
7,CCN(CC)Cc1nnc2sc(C(C)Oc3ccccc3)nn12 (centres undefined),-2.93
8,O=C1[C@@H]2CC[C@@H](CN(C3CCOCC3)C2)N1Cc1cscn1,33
9,O=C(CN1CCCCC1Cn1cccn1)NC1CCN(C2CC2)CC1 (centres undefined),26.8
10,Cc1ccc(C#N)cc1NC(=O)NC1CCCN(c2ncccn2)C1 (centres undefined),42
11,CCc1noc(CN(C)Cc2cc3ccc(Cl)cc3[nH]c2=O)n1,-4.37
12,CCc1nc2n(n1)CC(NCc1noc(-c3ccc(C)cc3)n1)CC2 (centres undefined),31.9
13,Cn1c(CCNc2nccnc2C#N)nc2ccc(F)cc21,67.3
14,Cc1ccc(C(=O)N2CCOCC2C(N)=O)c(F)c1 (centres undefined),54.5
15,COCc1nn(C(C)C)c2c1CCN(Cc1ccc(C)o1)C2,58.8
16,COc1ccnc(CNc2nc(C)nc(C)c2C)c1,-27.6
17,NC(=O)C1CCN(C(=O)NCCNc2ccccn2)CC1,21.9
18,CCCNC(=O)c1cc2c([nH]c1=O)CC(c1cccs1)CC2=O (centres undefined),41.8
19,COCCn1cc(NC(=O)NC(C)c2ccc(Cl)s2)cn1 (centres undefined),-6.04
20,O=C(CC1[C@H]2CN(c3ncccn3)C[C@@H]12)Nc1cccnc1 (some centres undefined),13.7
21,CCCc1nnc2sc(C3CCS(=O)(=O)CC3)nn12,33
22,c1cnnc(NCC2CN(CC3CCOCC3)CCO2)c1 (centres undefined),-35.7

row,SMILES,INHIBITION [%]
1,CCOC(=O)NCCC(=O)NCc1ccnc(Oc2ccc(F)cc2)c1,21.5
2,COc1ccc(OCC2CCCN(Cc3ccncc3)C2)cc1 (centres undefined),46.3
3,O=C(NCC1CC1)[C@H]1C[C@H]2CN(S(=O)(=O)Cc3ccccc3)C[C@@H]1O2,43.2
4,Cc1ccc(-c2n[nH]cc2CNCC2CCN(CC(F)(F)F)C2)o1 (centres undefined),27.5
5,O=C1CCc2cc(-c3csc(CCN4CCOC4=O)n3)ccc2N1,-26.6
6,O=C(c1n[nH]cc1Cl)N1CCOC(Cc2cccc(C(F)(F)F)c2)C1 (centres undefined),75.9
7,CCc1ccccc1Nc1noc2c1CN(C(=O)c1ccn(C)n1)CC2,-3.35
8,O=C(c1ccc2c(c1)CCO2)N1CCN(c2cnccn2)CC1,-32
9,Cc1n[nH]cc1CNC1CCN(c2ccc(F)cc2)CC1,49.9
10,Cc1ccc(N(CCC#N)C(=O)CN2CCCC2c2ccsc2)cc1C (centres undefined),-10.75
11,Cc1nc(C)n(CC2CCCN2Cc2nc(-c3ccsc3)no2)n1 (centres undefined),46.8
12,Cn1ccnc1C1(O)CCCN(Cc2ccncc2)CC1 (centres undefined),7.36
13,Cc1noc([C@@H]2C[C@H]3CN(Cc4ccc5c(c4)OCO5)C[C@H]3O2)n1,42.1
14,CCc1nc(C)sc1CN1CCc2[nH]nc(-c3ccc(F)c(F)c3)c2C1,37.2
15,CN(Cc1cc(C(C)(C)C)n[nH]1)C(=O)c1c[nH]nc1-c1cccc(F)c1,30.4
16,COc1cccc(C2=CCN(CCN3CCCC3=O)CC2)c1,51.7
17,CN(CC(F)(F)F)C(=O)COc1nc(Cc2ccc(F)cc2)no1,40.6
18,O=C(CCNS(=O)(=O)c1ccc(Cl)cc1)NCc1ccoc1,-11.6
19,O=c1cc(C2CCNCC2)nc(Cc2cccc(Cl)c2)[nH]1,52.2
20,Cc1cc(C(=O)N2CCc3nnc(N)cc3C2)c(C)n1-c1ccccc1,89.3
21,O=C(NCc1cncc2c1CCN(Cc1ccccc1)C2)C1CC1,-27.9
22,Cc1cc(C(=O)N[C@H]2CN(CCC(N)=O)C[C@@H]2C2CC2)sc1C,50.5

row,SMILES,INHIBITION [%]
1,CC(C)c1cc(NCC(C)N2CCCC2)n2nccc2n1 (centres undefined),65.1
2,Cc1cc(C(=O)N2C[C@@H]3CC[C@H]2CN(Cc2ccccn2)C3)nc(C)n1,4.59
3,CCOc1ccccc1CNC1CCCN(Cc2noc(C)n2)C1 (centres undefined),21.5
4,COc1cc(N2CC[C@H](O)[C@@H]2Cc2cccnc2)ncn1,6.6
5,COCCc1noc(C2CCCN(c3ncnc4c3CCC4)C2)n1 (centres undefined),78.8
6,O=C(CN(C1=NCCCCC1)c1ccc(Cl)cc1)c1ccccc1,59.8
7,CCC[C@@H]1CN(Cc2ccc(C(F)(F)F)nc2)C[C@H]1C(=O)O,37.2
8,Cc1cc(-c2cnc(N3CCOCC3)nc2-c2ccc(C)s2)on1,53
9,Cn1c(N2CCOCC2)nc2cc(C(=O)N[C@@H]3CC[C@@H](N)C3)ccc21,33.4
10,CC(C)Cc1nc(OCC(=O)O)c(C#N)c2c1CCCC2,43.4
11,CCCc1nc(CN2CCCCC2Cn2cncn2)cs1 (centres undefined),30.6
12,N#Cc1ccc(NC2CCN(Cc3ccccn3)CC2)c(F)c1,-5.78
13,Cc1nn(C)c(C)c1CC(=O)N1CCCC(n2cccn2)C1 (centres undefined),7.13
14,CN(C)c1ncc2c(n1)C1(CCN(CC3CC3)C1)COC2 (centres undefined),46.8
15,CCn1nc(CC(C)C)cc1C(=O)N1C[C@H](O)[C@@H](N2CCCCC2)C1,29.7
16,CC(=O)Nc1ncc(S(=O)(=O)N2CCOCC2)s1,21.7
17,COCCN1CCCn2cnc(CNC(=O)N(C)C)c2C1,29.8
18,CN(C)c1cc(CNC(=O)c2ccc(O)nc2)ccn1,9.64
19,CC(C)c1nccc(CN2CCC(c3nc4ccccc4n3C)CC2)n1,52.6
20,COc1cc(N2CCC3(CC2)CCN(c2cccnc2)C3=O)ncn1,68.4
21,CS(=O)(=O)NC[C@]12COC[C@H]1CN(CC1CCCC1)C2,6.82
22,N#Cc1ccc(CN2CCCC2Cn2cccn2)cc1 (centres undefined),9.14

row,SMILES,INHIBITION [%]
1,O=C(C1CC1)N1C[C@H]2CCCN(S(=O)(=O)c3ccc(Cl)s3)[C@H]2C1,31.3
2,O=C1CC2(CCCCN2C(=O)c2ccsc2)CN1CC1CC1 (centres undefined),37.4
3,Cc1cc(CCC(N)=O)cc(C2CCCN2Cc2ccccn2)n1 (centres undefined),18.3
4,c1ccc(OCc2nnc3n2CCN(CC2CC2)C3)nc1,39.3
5,COCCN1CCC2(CC1)CC1(CCN(S(C)(=O)=O)CC1)N(C)C2=O,40.8
6,Cc1nn(C)c2ncc(C(=O)N3CCNC(=O)C3)cc12,1.86
7,Cc1cnn(CC2CN(Cc3nc(-c4ccccn4)no3)CCO2)c1 (centres undefined),21.6
8,CN(C)c1cc(CNc2cncc(-n3cccn3)n2)ccn1,-6.14
9,Cc1cccc(NC(=O)[C@@H]2CCCN2Cc2nnc(C(C)C)n2C)n1,24.3
10,COc1ncccc1-c1ncccc1NC(=O)C(C)C,24.3
11,CC(C)CCC(=O)N1CCCC1c1nnc2n1CCCCC2 (centres undefined),26.9
12,CCc1ncncc1C(=O)N1CCCN(Cc2ccc(C)cc2)CC1,56.6
13,O=C(CC1Cn2ncnc2NC1=O)Nc1cccc(C(F)(F)F)c1 (centres undefined),54
14,COCC(=O)N1CCCC1c1nccnc1Nc1ncccn1 (centres undefined),7.05
15,Cc1cc(NCCN)nc(-c2ccccc2O)n1,17.7
16,COc1ccc(C(=O)NCC(c2cccn2C)N2CCN(C)CC2)cc1 (centres undefined),6.83
17,CC(C)CN1CC2(CCN(C(=O)c3cnccn3)CC2)CC1=O,-33
18,Cc1ccsc1C(=O)NCc1ccnc(OCC(F)(F)F)c1,39.5
19,CN(CC(=O)NCC(=O)Nc1ccc(F)cc1)Cc1cccs1,5.87
20,CCOc1cc(CNCCCn2ccnc2)cc(Cl)c1OC,49.5
21,N#Cc1ccc(N2CCC(NS(=O)(=O)c3cccs3)CC2)c(F)c1,20.9
